High-throughput results (PubChem)
Sampled rows, rich in hits. Any-hit rate of the full collection: about 3.2%.
HDAC3 inh: blocks human histone deacetylase 3. O15379. recombinant HDAC3, fluorogenic peptide/trypsin coupled, fluorescence. inhibition, % at 8.3 µM. 320,000 compounds, 0.15% hits. AID 2718; in the data active = inhibition above about 26%, passing the limit was not always enough
CHT allo act: allosterically activates the human high affinity choline transporter. CHT-expressing cells, membrane potential dye, choline EC20; hits give high values; LV-AA mutant CHT in HEK293 cells. B-score at 10 µM. 310,000 compounds, 0.49% hits. AID 488977;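 active = initial fluorescence not abnormally high and integrated response B-score, plate-corrected, over 3 SD above library mean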
ANO1 activ: activates or potentiates the mouse TMEM16A chloride channel | Q8BHY3 | HEK293 TMEM16A/YFP-H148Q/I152L, iodide quench fluorescence; hits give low values | B-score at 10 µM | 340,000 compounds, 0.3% hits;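 active = fluorescence-ratio B-score plate-corrected deviation score at least 3 library SD below zero, with starting fluorescence score within 5 deviations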;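 also: channel opened by trigger with iodide after compound preincubation; score built on the fluorescence ratio of max minus min over baseline; more negative score means more quench and so TMEM16A activation or potentiation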
Target sequence (Q8BHY3 whole entry, looked up): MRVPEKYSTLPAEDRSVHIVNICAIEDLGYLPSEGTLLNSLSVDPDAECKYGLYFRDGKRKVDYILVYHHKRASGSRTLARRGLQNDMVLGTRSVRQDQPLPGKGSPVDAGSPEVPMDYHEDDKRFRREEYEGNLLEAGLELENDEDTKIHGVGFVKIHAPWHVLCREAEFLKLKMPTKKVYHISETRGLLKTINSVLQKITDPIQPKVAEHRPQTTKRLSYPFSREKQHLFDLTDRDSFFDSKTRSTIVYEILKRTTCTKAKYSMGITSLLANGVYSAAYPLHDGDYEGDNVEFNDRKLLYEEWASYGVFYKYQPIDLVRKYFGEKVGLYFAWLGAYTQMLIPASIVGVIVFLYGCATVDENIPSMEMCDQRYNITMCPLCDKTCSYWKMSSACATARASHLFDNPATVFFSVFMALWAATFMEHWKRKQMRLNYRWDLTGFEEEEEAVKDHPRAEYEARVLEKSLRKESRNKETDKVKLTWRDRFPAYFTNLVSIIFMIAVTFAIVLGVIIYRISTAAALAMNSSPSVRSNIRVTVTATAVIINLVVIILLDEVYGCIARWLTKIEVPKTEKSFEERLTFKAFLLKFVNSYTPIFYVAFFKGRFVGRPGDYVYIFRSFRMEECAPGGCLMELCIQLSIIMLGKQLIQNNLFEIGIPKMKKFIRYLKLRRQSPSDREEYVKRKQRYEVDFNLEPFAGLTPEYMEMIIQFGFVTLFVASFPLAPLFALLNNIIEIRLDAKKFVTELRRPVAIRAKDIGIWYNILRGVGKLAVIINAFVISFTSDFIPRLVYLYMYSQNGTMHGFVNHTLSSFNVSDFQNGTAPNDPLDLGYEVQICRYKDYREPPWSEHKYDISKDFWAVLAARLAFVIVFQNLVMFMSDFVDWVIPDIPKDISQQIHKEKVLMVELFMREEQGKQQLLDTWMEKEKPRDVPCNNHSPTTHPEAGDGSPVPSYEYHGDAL
CHT block: inhibits the human high affinity choline transporter; B-score at 10 µM; CHT-expressing cells, membrane potential dye, choline response; hits give low values; Q9GZV3; AID 488975; 310,000 compounds, 0.86% hits;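 active = B-score over 3 SD under the library average, and starting fluorescence ratio not unusually high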;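 also: choline stimulus applied at its EC90 after an EC20 pre-addition; B-score computed on integrated fluorescence ratio after choline addition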
TMEM16A inh: mouse TMEM16A channel inhibition, primary screen. Q8BHY3. HEK293 TMEM16A/YFP iodide influx fluorescence, ionomycin. normalized B-score (activity score, 25-100; higher = stronger inhibition) at 10 µM. 310,000 compounds, 1.2% hits. AID 588511;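 active = ratio plate-corrected score three or more library SD toward inhibition, starting fluorescence score within five deviations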;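 also: score derived from kinetic fluorescence span divided by baseline fluorescence per well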
PHOSPHO1 inh: inhibitors of human PHOSPHO1 phosphatase | Q8TCT1 | recombinant PHOSPHO1, absorbance phosphatase assay | inhibition, % at 13.3 µM | 290,000 compounds, 1.1% hits; in the data active = inhibition above about 60%
* marks the source's active call; other numbers are inactive results; i = inactive; u = inconclusive; x = not tested or not shown.

SMILES | HDAC3 inh | CHT allo act | ANO1 activ | CHT block | TMEM16A inh | PHOSPHO1 inh
O=C(CSc1nnnn1C1CCCC1)Nc1ccc(F)cc1 | 0 | i | i | i | i | 62*
NS(=O)(=O)c1ccc(CCNCc2cc(Br)ccc2OCc2ccccc2)cc1 | 1 | i | i | i | 100* | -4
CN(C)Cc1cc(C(C)(C)C)cc(C(C)(C)C)c1O | -8 | i | i | i | i | 33
CCn1c(=O)cc(SCC(=O)N2CCN(C3CCCCC3)CC2)c2ccccc21 | 3 | i | i | i | i | 7
COc1cc(OC)c(C2CC(=O)N3CN(c4ccccc4)CSC3=C2C#N)cc1OC (stereo not drawn) | 42* | i | i | i | i | 103*
Cc1c(C(=O)Nc2nc3ccccc3[nH]2)oc2ccc(Br)cc12 | -4 | i | -4.6* | i | i | -21
COc1cc(S(=O)(=O)Nc2ccc(C)cc2)ccc1N=Cc1c(C)c(C#N)c(=O)n(C)c1O | u | i | -6* | i | i | 37
CC(C)CNS(=O)(=O)c1ccc(CCC(=O)N2CCN(Cc3ccccc3)CC2)cc1 | -5 | i | i | i | i | -7
CN(C)S(=O)(=O)c1ccc(C(=O)Nc2ccc(S(=O)(=O)NC3=NCCCCC3)cc2)cc1 | 8 | i | i | i | i | 5
CCCCc1nnc(NC(=O)CN2C(=O)c3ccccc3C2=O)s1 | -2 | i | i | i | i | -94
CCc1nc2ccccc2c(C(=O)OC2CCOC2=O)c1C (stereo not drawn) | 6 | i | i | i | i | -7
CC1CCCCC1NC(=O)C(C)N1C(=O)c2ccccc2C1=O (stereo not drawn) | -6 | x | i | x | x | x
Cc1csc(/C(=N/OC(=O)c2ccco2)C(N)=O)n1 | 28* | i | i | i | i | -3
N#C/C(=C\c1cc([N+](=O)[O-])c(N2CCCCC2)cc1N1CCCCC1)c1nn(-c2ccccc2)c(N)c1C#N | 2 | i | i | i | i | 18
O=C(OCC(=O)N1CCc2ccccc2C1)c1cccs1 | 2 | i | i | i | i | 65*
Cc1nc2c(cnn2CCO)c(=O)[nH]1 | x | x | i | x | x | x
CCC(=O)NC(=S)NNC(=O)c1ccc([N+](=O)[O-])cc1 | 4 | i | i | i | i | 41
COc1cc(NC(=O)[C@@H]2CCCN(S(=O)(=O)c3cccc4cccnc34)C2)cc(OC)c1OC | 4 | i | i | i | 25* | x
CCc1ccc2nc(/N=C(\N)NC(=O)c3ccccc3)nc(C)c2c1 | -1 | i | i | i | i | -29
Cc1ccc(CCCOC(=O)C[N+]2(C)CCOCC2)cc1 | -5 | i | i | i | i | 89*
COc1ccc(NC(=O)CCCN2C(=O)CN(C)C2=O)c(OC)c1 | -4 | x | i | x | x | x
O=C(C[C@@H]1C/C=C\C[C@@H](Cc2ccc(F)cc2)C(=O)OC[C@@H]2CCCN2C1=O)N[C@H](CO)Cc1ccccc1 | 5 | x | i | x | x | x
Cc1ccc(S(=O)(=O)N2[C@@H](c3ccccc3)C(C(=O)O)=CC[C@H]2c2ccc(Cl)c(Cl)c2)cc1 | -4 | i | i | i | 100* | x
COc1cc(C2=NOC(C(=O)Nc3cccnc3)C2)cc(OC)c1OC (stereo not drawn) | -4 | i | i | i | i | -5
N#CCSc1nnc2sc3ccccc3n12 | -2 | i | i | i | i | -11
SMILES | HDAC3 inh | CHT allo act | ANO1 activ | CHT block | TMEM16A inh | PHOSPHO1 inh
COC(=O)C1=C(Nc2ccccc2NS(=O)(=O)c2ccc(C(F)(F)F)cc2Cl)CSC1 | 21 | i | i | i | 25* | 42
O=C(Nc1cccc(Cl)c1N1CCCC1)c1ccc(Br)o1 | 6 | i | i | i | 25* | 1
Cc1ccc2nc(N3C(=O)C(O)=C(C(=O)c4ccco4)C3c3ccc(O)cc3)sc2c1 (stereo not drawn) | 3 | i | i | i | 25* | 36
COc1ccccc1Nc1nnc(SCC(=O)N2CCCC2)s1 | 4 | i | i | i | i | 13
Cc1ccc(-c2nnc(SCCC(=O)N3CCOCC3)o2)cc1 | 0 | i | -39* | i | i | -104
CCCS(=O)(=O)N1CCCC(C(=O)N2CCN(C(=O)OCC)CC2)C1 (stereo not drawn) | 5 | i | i | i | i | -5
Cn1nccc1C(=O)NC(=S)Nc1sc2c(c1C#N)CCCCC2 | -1 | i | i | i | i | 68*
COC(=O)CNC(=O)CN1c2cccc3cccc(c23)S1(=O)=O | -2 | i | i | i | i | -31
FC(F)(F)c1ccccc1-n1c(-c2cnccn2)n[nH]c1=S | -1 | i | i | i | i | 74*
O=C(Cn1nc(-c2ccccc2Cl)ccc1=O)Nc1ccc(Br)cc1 | 10 | i | -30* | i | i | 40
O=C(COc1cccnc1[N+](=O)[O-])N1CCc2ccccc2C1 | 4 | i | i | i | i | 61*
Cc1cc2nc(C)n(CCCNC(=O)Nc3ccc(C#N)cc3)c2cc1C | -1 | i | i | i | i | 60*
O=C(CSc1n[nH]c(-c2ccncc2)n1)c1ccccc1 | 0 | i | i | i | i | 33
COc1ccc(-n2c(-c3ccco3)n[nH]c2=S)cc1 | 7 | i | i | i | i | 99*
NS(=O)(=O)c1ccc(NCc2ccccc2OCc2ccccc2F)cc1 | 0 | i | i | i | i | 27
Cc1ccc(NC(=O)C2CCN(S(=O)(=O)c3cccs3)CC2)c(O)c1 | 2 | i | i | i | i | 62*
CCCC(=O)NC(=S)Nc1cccc(C(C)=O)c1 | 6 | i | i | i | i | 6
CN(C)C(CNC(=O)c1ccc(C2SCCS2)cc1)c1ccccc1 (stereo not drawn) | 54* | i | i | i | i | 32
C/C(=N\NS(=O)(=O)c1ccccc1)c1cc(Cl)cc(Cl)c1O | 4 | i | i | i | 100* | 21
CC(C)CNC(=O)N1c2ccccc2Sc2ccccc21 | -3 | i | i | i | i | -8
CC(=O)N1c2ccc(S(=O)(=O)NCCC(=O)NC3CCC(C)CC3)cc2CC1C (stereo not drawn) | 2 | i | i | i | i | 26
CCOc1cc(C)c(-c2onc(C(F)(F)F)c2-c2csc(C)n2)c(O)c1 | 1 | i | i | i | 100* | 4
Cc1ccc(SCCNC(=O)/C=C/c2ccccc2Cl)cc1 | x | i | i | i | 25* | 15
